Here are results for 73 molecules from PubChem BioAssay AID1259418 (Broad Institute, 2018).

The structures appear in SMILES notation. Hit rate of the full screen: of about 3,400 compounds, about 840 (25%) were called active. Inconclusive results (about 11%) are left out. These entries were drawn from the full list. Results with a measured potency or affinity are listed apart. A number with no mark means an inactive call.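 How the source made its calls: active means fitted half-maximal concentration of signal decrease at or below twice the sample's top tested concentration; inconclusive means flat curve between -70 and -30 percent, or poor fit; inactive means flat within 30 percent, signal rise, or potency above limit.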

The nature of the assay: T. gondii growth inhibition with IFN-gamma, dose response, cell-based, ME49Luc, HeLa, luciferase, 72 h (AID 1259418). The settings on record: T. gondii ME49Luc in IFN-y HeLa, stronger effect = lower value, -100% = high-dose IFN-γ control wells; at 19.5 µM unless noted.
As for `Cc1ccc(-c2nc(CSc3nc4c(c(=O)[nH]3)CN(Cc3ccc(Cl)cc3)CC4)c(C)o2)cc1`, the max activity is 23.9%.

`O=C(Cn1cccc1-c1nc(-c2ccc(Cl)cc2)cs1)N1CCC2(CC1)OCCO2`: the max activity is -6.36% [at 10 µM].

In the case of `O=C1CCc2cc(S(=O)(=O)N3CCN(c4ccc(F)cc4)CC3)cc3c2N1CCC3`, the max activity is 10.7% [at 2.6 µM]. On to `CCOC(=O)c1cccc(NC(=O)Nc2ccc(-c3nc(-c4ccc(C)cc4)co3)cc2)c1`, for which the max activity is 67.3%. The figure for `COc1ccc(-c2nc3c(s2)CN(C(=O)Nc2ccc(Br)cc2)CC3)cc1` is 26.4% [at 10 µM]; for `Cc1nc(-c2ccccc2)sc1C(=O)Nc1ccc(-n2c(C)nc3ccccc3c2=O)cc1` it is -25.8%; for `CC1CCN(C(=O)c2ccc(-c3csc(C4CC4)n3)cc2)CC1` it is 6.7%.

In the case of `CCN1C(=O)CCc2cc(NC(=O)Cc3c(F)cccc3Cl)ccc21`, the max activity was 7.81%. Then `O=C(Nc1ccc(-c2nc(-c3ccccc3)co2)cc1)c1ccc(Br)o1`, with 25.6%; and `Cc1ccc2c(c1C)-n1cccc1C1(CCN(C(=O)c3cccs3)CC1)N2`, with -15.1% [at 5 µM]; and `COc1ccc(-c2nc(N3CCC(C)CC3)c3ccccc3n2)cc1`, with 21.8%. For `COc1ccc(OCC(=O)N2CCC[C@@H]2C(=O)NCCc2csc(-c3ccccc3)n2)cc1`, the max activity is 10.2% [at 0.16 µM]. Regarding `COc1ccc(-c2nc(NCCCN3CCCC3)c3ccccc3n2)cc1`, the max activity was 15.7%. Then `CCCN1CCN(CCCNc2nc(-c3ccc(Cl)cc3)nc3ccccc23)CC1`, with -50.1% [at 1.35 µM].

For the molecule `COc1ccc(-c2nc(NCCN3CCN(c4ccc(OC)cc4)CC3)c3ccccc3n2)cc1`, the max activity is 15.4% [at 0.16 µM]. As for `COc1ccc(N2CCN(CCNc3nc(-c4ccc(Cl)cc4)nc4ccccc34)CC2)cc1`, the max activity is 22% [at 0.68 µM]. On to `COc1ccc(-c2nc(NCCCN3CCN(c4ccc(F)cc4)CC3)c3ccccc3n2)cc1`, for which the max activity is -17.2% [at 0.35 µM]. For the molecule `COc1ccc(-c2nc(NCCCN3CCN(c4cc(C)ccc4C)CC3)c3ccccc3n2)cc1`, the max activity is 21.7%. As for `O=C(NCCc1csc(-c2ccccc2)n1)[C@H]1CCCN1C(=O)c1cccc(Cl)c1`, the max activity was -10.8% [at 0.35 µM]. The figure for `Cc1cccc(-c2nc(Cn3nnc(-c4nc(-c5cccc(F)c5)no4)c3C)c(C)o2)c1` is -7.79% [at 1.35 µM]. The figure for `COc1ccccc1-c1nc(Cn2nnc(-c3nc(-c4ccccc4C)no3)c2C)c(C)o1` is 11.1% [at 0.16 µM]. On to `COc1ccc(-c2nc(NCc3ccccc3Cl)c3ccccc3n2)cc1`, for which the max activity was 7.56% [at 0.16 µM]. `COc1ccccc1CNC(=O)CC1N=C2c3ccccc3N=C(SCC#N)N2C1=O` (stereo not drawn): the max activity was 42.4% [at 10 µM].

In the case of `COc1cc(OC)cc(-c2noc(-c3nnn(Cc4nc(-c5ccc(C)cc5)oc4C)c3C)n2)c1`, the max activity was 10.5% [at 0.16 µM]. The figure for `CC1CCCCN1C(=O)c1ccnn1-c1ccc2ccc(-c3ccccc3)cn12` (stereo not drawn) is 31.6%; for `Cc1ccc(NC(=O)N2CCN(Cc3nc(-c4ccccc4C)oc3C)CC2)cc1C` it is 8.71% [at 0.68 µM]; for `CCC(CN1CCOCC1)Nc1nc(-c2ccc(OC)cc2)nc2ccccc12` (stereo not drawn) it is 27.4%. The figure for `COc1ccc(-c2nc(NCCCN3CCC(Cc4ccccc4)CC3)c3ccccc3n2)cc1` is -19.1% [at 0.35 µM]. The figure for `O=C(NCCc1c[nH]c2ccccc12)c1cc(-c2ccccn2)nc2ccccc12` is 15.3% [at 0.68 µM]; for `CCCc1ccc(S(=O)(=O)N2CCc3nc(-c4ccc(OCC)cc4)sc3C2)cc1` it is 88.1%; for `Cc1ccc(CN2CC[C@H]3CO[C@@H](CNC(=O)C4CC4)[C@@H]3C2)cc1` it is 18.5%. As for `O=C1N(CC2CC2)CCC12CCCN(Cc1cncc(Cl)c1)CC2` (stereo not drawn), the max activity is 33.7%.

`COc1cccc(N(Cc2nc(-c3ccc(C)cc3)oc2C)S(=O)(=O)c2ccccc2)c1`: the max activity was -10.4% [at 10 µM]. For the molecule `COc1cccc(N(Cc2nc(-c3ccc(OC(C)C)cc3)oc2C)S(=O)(=O)c2ccccc2)c1`, the max activity was 4.32% [at 10 µM]. Regarding `COc1ccc(CNC(=O)CC2N=C3c4ccccc4N=C(SCc4cc(=O)n5ccccc5n4)N3C2=O)cc1` (stereo not drawn), the max activity is 19.7% [at 2.6 µM]. Take `CCOC(=O)c1c(C)[nH]c(-c2ccccc2)c1-c1ccccc1`: the max activity was 20.8% [at 10 µM].

Regarding `CCc1ccc(NC(=O)Nc2ccc(-c3nc(-c4ccc(C)cc4)co3)cc2)cc1`, the max activity is 11.2% [at 0.16 µM]. Consider `CCc1ccc(S(=O)(=O)N2CCC3(CC2)NCCN=C3NCc2cccc(OC)c2)cc1`, for which the max activity is -9.5% [at 0.68 µM].

As for `Cc1ccc(S(=O)(=O)N2CCC3(CC2)NCCN=C3NCc2cccc(F)c2)c(C)c1`, the max activity was -19.4% [at 10 µM]. Consider `COc1ccc(CNC2=NCCNC23CCN(S(=O)(=O)c2cccs2)CC3)cc1`, for which the max activity is -8.27% [at 0.35 µM]. The figure for `Cc1ccc(S(=O)(=O)N2CCC3(CC2)NCCN=C3NCc2ccc(F)cc2)c(C)c1` is -23.4%; for `CN(C)C(=O)c1ccc(-c2ccc([C@H]3[C@@H](CO)N4C(=O)CN(C(=O)CC5CC5)C[C@@H]34)cc2)cc1` it is 20.3%; for `Cc1cnc(N2C[C@@H](c3ccccc3)[C@@]3(CCNC3=O)C2)nc1` it is 22.8%. The figure for `Cc1ccc(-n2ncc3c(NCC4CCCO4)ncnc32)c(C)c1` (stereo not drawn) is 9.91% [at 0.16 µM]; for `COc1ccc(CNC(=O)CCC2N=C3c4ccccc4N=C(SCc4cc(=O)n5cc(Cl)ccc5n4)N3C2=O)cc1` (stereo not drawn) it is -8.86% [at 1.35 µM]. The figure for `CSc1ccc(-c2noc(-c3nnn(Cc4nc(-c5cccc(C)c5)oc4C)c3C)n2)cc1` is -16.4% [at 0.16 µM]; for `Cc1ccc(OCC(=O)Nc2cncc(-c3nc4ccccc4o3)c2)cc1` it is 10.2% [at 1.35 µM]. With `Cc1nc(CCNC(=O)[C@H]2CCCN2S(=O)(=O)c2ccc3c(c2)CCCC3)cs1`, the max activity is 26.6% [at 0.35 µM].

For `Cc1ccc2c(c1)cc(S(=O)(=O)c1ccccc1)c(=O)n2CC(=O)NCc1ccc2c(c1)OCO2`, the max activity was -10.2% [at 0.68 µM]. The figure for `Cc1ccccc1CNC1=NCCNC12CCN(S(=O)(=O)c1cccs1)CC2` is 21.2% [at 10 µM]; for `Cc1ccc(S(=O)(=O)N2CCC3(CC2)NCCN=C3NCc2ccccc2C)c(C)c1` it is -17.1%; for `Cc1cccc(CNC2=NCCNC23CCN(S(=O)(=O)c2ccc(C)c(C)c2)CC3)c1` it is -21.5%.

With `COCCCNC1=NCCNC12CCN(S(=O)(=O)c1ccc(C)cc1C)CC2`, the max activity is 13.7% [at 10 µM].

For the molecule `O=C(CC1N=C2c3ccccc3N=C(SCc3cc(=O)n4ccccc4n3)N2C1=O)NCc1ccc2c(c1)OCO2` (stereo not drawn), the max activity was 49.3%. Then `Cc1nc(OCC(=O)Nc2ccc(C)c(C)c2)c2ccccc2n1`, with 14.4% [at 0.16 µM].

In the case of `O=C(Nc1ccc(Cl)cc1)N1C[C@H]2[C@@H](c3ccccc31)[C@@H](CO)N2CC1CCCCC1`, the max activity was 10.8% [at 10 µM]. `CSc1cccc(NC(=O)CN2CCC3(CC2)N=C(c2ccc(F)cc2)C(=O)N3)c1`: the max activity is 9.26%.

For `COc1ccccc1-c1nc(CN2CCc3c(sc4c3CCCC4)C2c2ccccc2)c(C)o1` (stereo not drawn), the max activity was 10.8% [at 0.038 µM]. Then `COc1ccc(CN2C[C@@H]3CN(Cc4cnn(C)c4)C[C@H]3C2=O)cc1`, with 20.7%; and `COc1ccc(CN2CCO[C@H]3[C@H]2CC[C@H]3OCCCn2cccn2)cc1`, with 14.7% [at 5 µM].

As for `Cc1nc2c(cnn2-c2ccccc2)c(=O)n1-c1cccc2ccccc12`, the max activity is 22.6% [at 10 µM]. Then `COc1ccc2c(c1)NC1(CCN(C(=O)c3ccccc3Cl)CC1)c1cccn1-2`, with -5.12%; and `CCOc1ccc(-c2nc(Cn3c(=O)c4c(C)cc(C)nc4n(-c4ccccc4)c3=O)c(C)o2)cc1`, with 8.31% [at 0.16 µM]. With `O=C(Nc1ccccc1F)N1CCCCN2[C@H](C1)[C@H](c1ccc(/C=C/c3ccccc3)cc1)[C@@H]2CO`, the max activity was 35.7% [at 10 µM].

In the case of `COc1ccc(NC(=O)N2CCCCN3[C@@H](CO)[C@H](c4ccc(-c5ccccc5F)cc4)[C@@H]3C2)cc1`, the max activity was 20.7% [at 5 µM]. Then `CCc1ccc(-n2nnc(C(=O)N3CCC(N4CCCCC4)CC3)c2-c2ccncc2)cc1`, with 6.73% [at 5 µM]; and `Cc1[nH]c2ccccc2c1C(=O)C(=O)NC1CC(=O)N(c2ccc3c(c2)OCCO3)C1` (stereo not drawn), with 7.24%; and `Cc1ccc(-c2coc(-c3ccc(NC(=O)COc4ccccc4C)cc3)n2)c(C)c1`, with -20.2% [at 1.35 µM]. The figure for `COc1ccc(-c2nc(N(C)C3CCCCC3)c3ccccc3n2)cc1` is 11.7%. The figure for `COc1ccccc1Nc1nc(-c2ccc(Cl)cc2)nc2ccccc12` is -18.5% [at 0.68 µM]; for `Cc1ccsc1C(=O)Nc1ccc(-c2nc(-c3ccccc3)co2)cc1` it is 30.4% [at 0.68 µM]; for `COc1cccc(N(Cc2nc(-c3ccccc3)oc2C)S(=O)(=O)c2ccc(C)cc2)c1` it is -7.21% [at 1.35 µM]. As to `O=C(Cn1c(=O)c(S(=O)(=O)c2ccccc2)cc2ccccc21)NC1CCCC1`, the max activity was 9.84% [at 0.35 µM].
